Test results from PubChem BioAssay AID720706 (Broad Institute, 2013).
About 5,500 (1.6%) of roughly 350,000 compounds were called active.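 The calls were made as follows: active = significant combined selectivity score with lowered wild-type GFP, culture density cut under 30%, mutant RFP and density less affected; inactive = any of these conditions unmet.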 What follows is part of a selection rich in actives, with near analogues and random picks from the rest.

Assay: GFP drop in mixed WT/humanized-ribosome E. coli culture – GFP/RFP fluorescence, OD600, single point, bacterial rRNA inhibitor project, primary screen (AID 720706)
Details: E. coli WT GFP vs humanized-ribosome RFP mutants, 24 h; GFP signal change (wild-type ribosome): stronger effect = lower value, DMSO median 0, no signal -100; OD600 change: measured here: OD600 growth, DMSO median 0, no signal -100; RFP signal change: measured here: RFP humanized mutant strains, DMSO median 0, no signal -100, concentration not given here
In the case of `Cc1ccc(S(=O)(=O)Nc2ccc3c(c2)C(=O)N([C@@H](C)CO)C[C@H](C)[C@@H](CN(C)S(=O)(=O)c2ccc(C)cc2)O3)cc1`, the GFP signal change (wild-type ribosome) is reported as 0.928% (inactive), the OD600 change is reported as 0.52% and the RFP signal change is reported as 1.47%. For `Cc1noc(C)c1NC(=O)N(C)C[C@H]1OCCCC[C@@H](C)Oc2ccc(NC(=O)NC(C)C)cc2C(=O)N([C@@H](C)CO)C[C@H]1C`, the GFP signal change (wild-type ribosome) was -0.208% (inactive), the OD600 change was -7.75% and the RFP signal change was -1.31%. With `O=C(NCCc1c[nH]c2ccccc12)c1cc2ccccc2oc1=O` the GFP signal change (wild-type ribosome) was -5% (inactive), the OD600 change was 0.635% and the RFP signal change was -0.892%. In the case of `C[C@H]1CCCCO[C@@H](CN(C)Cc2ccncc2)[C@@H](C)CN([C@@H](C)CO)C(=O)c2cc(NC(=O)Nc3ccc(F)cc3)ccc2O1`, the GFP signal change (wild-type ribosome) is reported as 1.44% (inactive), the OD600 change is reported as 2.48% and the RFP signal change is reported as -0.987%. With `COc1ccc2c3c([nH]c2c1)[C@H](CO)N(C(=O)C1CCC1)CC31CCN(Cc2cccc(F)c2)CC1` the GFP signal change (wild-type ribosome) was -1.74% (inactive), the OD600 change was -5.93% and the RFP signal change was 3.15%. For `Cc1cc(C(=O)OCC(=O)N2c3ccccc3NC(=O)C2(C)C)c(C)n1-c1ccccc1`, the GFP signal change (wild-type ribosome) was -9.02% (inactive), the OD600 change was -33.1% and the RFP signal change was -9.39%. For `CCC(=O)N1[C@@H](CO)[C@@H](c2ccccc2)C12CN(C(=O)c1cnccn1)C2`, the GFP signal change (wild-type ribosome) was -1.97% (inactive), the OD600 change was -9.38% and the RFP signal change was 1.42%. In the case of `CO[C@@H]1CN(C)C(=O)c2cc(NC(=O)Nc3ccc4c(c3)OCO4)ccc2OC[C@@H](C)NC[C@@H]1C`, the GFP signal change (wild-type ribosome) is reported as 4.25% (inactive), the OD600 change is reported as 10.8% and the RFP signal change is reported as -0.511%. For `Cc1cc(C(=O)O)ccc1[N+](=O)[O-]`, the GFP signal change (wild-type ribosome) was -5.96% (inactive), the OD600 change was -5.09% and the RFP signal change was -0.268%. For `O=C(OCC(=O)c1c[nH]c2ccccc12)c1cccc(O)c1`, the GFP signal change (wild-type ribosome) was -42.8% (inactive), the OD600 change was -45.1% and the RFP signal change was -14.1%. With `O=C(C[C@H]1CC[C@@H]2[C@H](COC[C@H](O)CN2Cc2ccc(Oc3ccccc3)cc2)O1)N1CCN(c2ccccc2)CC1` the GFP signal change (wild-type ribosome) was -14.8% (inactive), the OD600 change was -41.1% and the RFP signal change was 19.9%. For `CCCNC(=O)N(C)C[C@@H]1Oc2ncc(C#CCc3ccccc3)cc2C(=O)N([C@@H](C)CO)C[C@H]1C`, the GFP signal change (wild-type ribosome) was 2.5% (inactive), the OD600 change was -2.83% and the RFP signal change was -0.346%. In the case of `CN(Cc1ccccc1)C(=O)C1CCCN(c2ncnc3c2nc2n3CCCCC2)C1` (stereo unspecified), the GFP signal change (wild-type ribosome) is reported as -30.8% (active), the OD600 change is reported as -19.4% and the RFP signal change is reported as -2.82%. For `COc1ccc(CN(C)C[C@@H]2Oc3ccc(NS(=O)(=O)c4cn(C)cn4)cc3C(=O)N([C@@H](C)CO)C[C@H]2C)cc1`, the GFP signal change (wild-type ribosome) was -0.89% (inactive), the OD600 change was 10.2% and the RFP signal change was -0.875%. With `Cc1ccc(C(=O)OCC(=O)N2CC(C)CC(C)C2)cc1S(=O)(=O)N1CCCCC1` (stereo unspecified) the GFP signal change (wild-type ribosome) was -26.5% (inactive), the OD600 change was -33.2% and the RFP signal change was -6.95%. For `O=C(C[C@H]1CC[C@H]2[C@@H](COC[C@@H](O)CN2S(=O)(=O)c2ccc(Cl)cc2)O1)NCCN1CCCCC1`, the GFP signal change (wild-type ribosome) was 0.039% (inactive), the OD600 change was 1.47% and the RFP signal change was -0.478%. In the case of `CCN(CC)S(=O)(=O)c1ccc(N2CCCC2)c(NC(=O)c2ccc([N+](=O)[O-])o2)c1`, the GFP signal change (wild-type ribosome) is reported as -27.2% (active), the OD600 change is reported as 5.04% and the RFP signal change is reported as 9.95%. For `O=S(=O)(NC[C@H]1[C@H](c2ccccc2)[C@H](CO)N1CC1CC1)c1ccccc1`, the GFP signal change (wild-type ribosome) was -3.76% (inactive), the OD600 change was -2.41% and the RFP signal change was -1.76%. For `O=[N+]([O-])c1cccc(/C([O-])=C(/C(=S)Nc2ccccc2F)[n+]2ccccc2)c1`, the GFP signal change (wild-type ribosome) was 4.97% (inactive), the OD600 change was 13.1% and the RFP signal change was 6.65%. With `Cc1cc2c(cc1C)[n+](C)cn2CC(O)COCC1CC=CCC1` (stereo unspecified) the GFP signal change (wild-type ribosome) was -29.3% (active), the OD600 change was -16.1% and the RFP signal change was 3.07%. For `Cc1ccc(-c2csc(NC(=O)C3=COCCO3)n2)cc1C`, the GFP signal change (wild-type ribosome) was -32% (inactive), the OD600 change was -55.4% and the RFP signal change was 17.9%. For `CC(C)NC(=O)Nc1ccc2c(c1)C(=O)N([C@@H](C)CO)C[C@@H](C)[C@H](CN(C)C)OCCCC[C@H](C)O2`, the GFP signal change (wild-type ribosome) was 4.43% (inactive), the OD600 change was 12.9% and the RFP signal change was -2.38%. With `Cc1ccccc1-c1cc(C(=O)NCC2CC2)n(CC2CC(c3cccnc3)=NO2)n1` (stereo unspecified) the GFP signal change (wild-type ribosome) was -8.08% (inactive), the OD600 change was -3.34% and the RFP signal change was -12%. With `Cc1ccc(NS(=O)(=O)c2ccc(-c3coc(C)n3)cc2)c(C)c1` the GFP signal change (wild-type ribosome) was -8.02% (inactive), the OD600 change was 1.15% and the RFP signal change was 7.38%. In the case of `Cc1ccc(S(=O)(=O)N(C)C[C@@H]2Oc3ccc(NS(=O)(=O)c4cn(C)cn4)cc3C(=O)N([C@@H](C)CO)C[C@H]2C)cc1`, the GFP signal change (wild-type ribosome) is reported as 0.239% (inactive), the OD600 change is reported as -1.14% and the RFP signal change is reported as 0.319%. For `COc1cccc(-c2noc(C3CCCN(C(=O)c4ccc(F)cc4)C3)n2)c1` (stereo unspecified), the GFP signal change (wild-type ribosome) was -16% (inactive), the OD600 change was -14.3% and the RFP signal change was 1.71%. With `CCCNC(=O)N(C)C[C@H]1Oc2ncc(-c3ccccc3F)cc2C(=O)N([C@@H](C)CO)C[C@H]1C` the GFP signal change (wild-type ribosome) was -0.164% (inactive), the OD600 change was 9.97% and the RFP signal change was 0.69%. In the case of `O=C(NCC1CC1)[C@@H]1[C@@H](CO)[C@@H]2Cn3c(ccc(-c4ccncc4)c3=O)[C@H]1N2Cc1nccs1`, the GFP signal change (wild-type ribosome) is reported as 2.96% (inactive), the OD600 change is reported as 4.86% and the RFP signal change is reported as -1.83%. For `C[C@@H]1CN([C@@H](C)CO)S(=O)(=O)c2ccc(Br)cc2O[C@@H]1CN(C)C(=O)C1CCCCC1`, the GFP signal change (wild-type ribosome) was -5.25% (inactive), the OD600 change was -9.29% and the RFP signal change was 0.015%. In the case of `O=C(C[C@@H]1CC[C@@H](NC(=O)C2CCOCC2)[C@H](CO)O1)NCC1CC1`, the GFP signal change (wild-type ribosome) is reported as 0.615% (inactive), the OD600 change is reported as 0.519% and the RFP signal change is reported as -2.58%. For `Cc1nnc(N/N=C/c2ccccn2)[nH]c1=O`, the GFP signal change (wild-type ribosome) was -26% (active), the OD600 change was 6.61% and the RFP signal change was 2.3%. With `COc1ccc(CN2CCCCN3[C@H](C2)[C@H](c2ccc(-c4ccc(OC)cc4)cc2)[C@@H]3CO)cc1` the GFP signal change (wild-type ribosome) was 0.651% (inactive), the OD600 change was 2.56% and the RFP signal change was 3.41%. For `O=C(Cn1cc(/C=N/NC(=O)c2cccc(C(F)(F)F)c2)c2ccccc21)Nc1ccc(F)cc1`, the GFP signal change (wild-type ribosome) was -1.48% (inactive), the OD600 change was -0.221% and the RFP signal change was -3.15%. With `CCC(C)N(C)C1CCN(C(=S)Nc2ccc(OC)cc2)CC1` (stereo unspecified) the GFP signal change (wild-type ribosome) was 6.68% (inactive), the OD600 change was -2.86% and the RFP signal change was -3.62%. In the case of `O=C(c1ccncc1)N1CC(=O)N2[C@H](C1)[C@@H](c1ccc(C#CCC3CCCC3)cc1)[C@@H]2CO`, the GFP signal change (wild-type ribosome) is reported as -32.1% (inactive), the OD600 change is reported as -56.8% and the RFP signal change is reported as 7.12%. With `O=C(NCc1ccc2c(c1)OCO2)c1c(O)nc2sccn2c1=O` the GFP signal change (wild-type ribosome) was 9.79% (inactive), the OD600 change was 1.77% and the RFP signal change was 0.304%. In the case of `CO[C@@H]1CN(C)C(=O)c2ccc(NS(C)(=O)=O)cc2OC[C@@H](C)N(C(=O)C2CCOCC2)C[C@@H]1C`, the GFP signal change (wild-type ribosome) is reported as 2.81% (inactive), the OD600 change is reported as -0.862% and the RFP signal change is reported as -0.242%. With `O=C(CCc1ccccc1)Nc1ncc([N+](=O)[O-])s1` the GFP signal change (wild-type ribosome) was -42.5% (active), the OD600 change was -20.7% and the RFP signal change was 2.67%. With `CCN(CC(=O)NCc1ccc(F)cc1)S(=O)(=O)c1ccc(Cl)s1` the GFP signal change (wild-type ribosome) was -6.72% (inactive), the OD600 change was -25.1% and the RFP signal change was -2.95%. In the case of `Cc1cccc(Nc2nc(-c3ccccc3)cs2)n1`, the GFP signal change (wild-type ribosome) is reported as -36.3% (active), the OD600 change is reported as -28.1% and the RFP signal change is reported as -6.26%. With `CC(C)CNc1ncnc2c1cnn2Cc1ccc(Cl)cc1` the GFP signal change (wild-type ribosome) was -36.1% (active), the OD600 change was -17.1% and the RFP signal change was -0.858%. With `CCCOc1ccc(NC(=O)CC2C(=O)N(C)C(=S)N2Cc2ccc3c(c2)OCO3)cc1` (stereo unspecified) the GFP signal change (wild-type ribosome) was -21.2% (active), the OD600 change was -17.1% and the RFP signal change was 1.22%.
